Assay outcomes from PubChem.
This is a sample that favours compounds with a hit; in the whole collection about 2.8% have one here.
Pol iota inh: qHTS for Inhibitors of Polymerase Iota; DNA polymerase iota (Homo sapiens), Q9UNA4; Pol iota fluorescent replication assay, 10 min; Potency, µM (series often up to 115 µM), for inactives: at the top dose activity, negative = inhibition, hits mostly inhibitors; 390,000 compounds, 1% hits; AID 588590, 2011; further: potency means the concentration at half of the fitted maximal effect
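Fluorescent replication assay read twice, at 0 min and 10 min after adding 50 nM (final) substrate. Enzyme (10 nM) and compounds were first incubated 15 min at room temperature; enzyme-free buffer wells were negative controls.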
PI4K2A inh: qHTS for small molecular inhibitors of PI4K2A. Phosphatidylinositol 4-kinase type 2-alpha (Homo sapiens), Q9BTU6. purified PI4K2A, ADP-Glo luminescence, 1 h; hits give low values. activity change, negative = inhibition, % at 76.9 µM. 420,000 compounds, 0.13% hits. AID 1346378, 2018; in the data active means activity change below about -50%; inconclusive means mostly about -30% to -49%;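 further: -100% = wells without enzyme as full effect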
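In this quantitative HTS, ADP production by PI4K2A was quantified luminescently after 1 h at ambient temperature; 100 microM adenosine served as plate-quality control.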
POLK inh: qHTS for Inhibitors of Polymerase Kappa; DNA polymerase kappa (Homo sapiens), Q9UBT6; purified Pol kappa, fluorescent DNA synthesis assay, 10 min; Potency, µM (highest dose often 107 µM), for inactives: top-dose activity, negative = inhibition, actives largely listed as inhibitors; 400,000 compounds, 0.53% hits; AID 588579, 2011; further: potency means the concentration at half of the fitted maximal effect; on the % scale 0 is the no-effect control and ±100 the full control effect
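Activity was followed as the change in fluorescence between reads at 0 and 10 min after starting the reaction with 50 nM substrate. Beforehand, 10 nM polymerase had been preincubated with compound for 15 min at room temperature.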
Pol beta inh: qHTS Assay for Inhibitors of DNA Polymerase Beta. P06746. Pol beta primer extension/strand displacement, fluorescence kinetic. Potency, µM (highest dose often 114 µM), for inactives: at the top dose activity change, negative = inhibition, most hits filed as inhibitors. 340,000 compounds, 1.3% hits; further: potency means the concentration at half of the fitted maximal effect; on the % scale 0 is the no-effect control and ±100 the full control effect
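Preincubation: enzyme (10 nM) with compound, 15 min, RT. Reaction: substrate added to 50 nM final. Reads: 0 and 10 min. Analysis: normalized, Hill fit.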
Pol eta inh: qHTS for Inhibitors of Polymerase Eta | DNA polymerase eta (Homo sapiens), Q9Y253 | recombinant Pol eta, fluorescent DNA replication assay | Potency, µM (highest dose often 114 µM), inactives show top-dose activity change, negative = inhibition, hits mostly inhibitors | 390,000 compounds, 1.2% hits; further: potency means the concentration at half of the fitted maximal effect; on the % scale 0 is the no-effect control and ±100 the full control effect
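Fluorescent replication assay: 50 nM final substrate added after a 15 min room-temperature compound preincubation with 10 nM enzyme. Signal taken at 0 min and again at 10 min.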
PI5P4K alpha inh: qHTS for Inhibitors of phosphatidylinositol 5-phosphate 4-kinase (PI5P4K); max response, %; PI5P4Kalpha enzyme, ADP-Glo luminescence, 60 min; hits give low values; Phosphatidylinositol 5-phosphate 4-kinase type-2 alpha (Homo sapiens), P48426; 330,000 compounds, 1.2% hits; active means max response of -50% or lower; inconclusive means between -30% and -50%; inactive means -30% or higher; further: value at the top dose of about 77 µM; on the % scale 0 is the no-effect control and ±100 the full control effect
Target sequence (P48426 whole entry, looked up): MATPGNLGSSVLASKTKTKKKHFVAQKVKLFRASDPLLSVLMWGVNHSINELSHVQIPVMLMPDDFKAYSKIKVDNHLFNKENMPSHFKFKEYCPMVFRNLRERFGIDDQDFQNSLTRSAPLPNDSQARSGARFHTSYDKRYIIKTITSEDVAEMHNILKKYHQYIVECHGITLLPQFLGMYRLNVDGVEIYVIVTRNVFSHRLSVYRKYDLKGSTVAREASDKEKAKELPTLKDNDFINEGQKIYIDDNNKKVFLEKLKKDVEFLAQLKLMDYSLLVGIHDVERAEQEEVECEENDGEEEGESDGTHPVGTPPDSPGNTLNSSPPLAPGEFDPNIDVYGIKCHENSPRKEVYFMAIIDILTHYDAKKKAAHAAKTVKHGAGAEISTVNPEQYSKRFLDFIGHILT
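Compounds were pin-transferred onto PI5P4Kalpha and substrate in HEPES pH 7.4 buffer with EGTA, CHAPS and 5% DMSO. ATP (5 microM final) started the reaction, which ran 60 minutes at room temperature before ADP-Glo detection.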
* hit, by the source's call; ? = inconclusive; . = no result given; [ ] = remark or other dose. Unless noted, the call rests on the fitted dose curve; in most records, active means well fitted inhibition curve with a large enough effect; inconclusive means small, poorly fitted or top-dose-only effect, or another doubt; inactive means no such curve, though single readings can be large or run the other way.

SMILES	Pol iota inh	PI4K2A inh	POLK inh	Pol beta inh	Pol eta inh	PI5P4K alpha inh
O=C1C=CC2(O[C@H](c3ccccc3)[C@@H](c3ccccc3)O2)[C@H](Sc2ccccc2O)C1	22µM*	?	-3%	.	?	-11
Cc1c(NC(=O)C2CCCN(S(=O)(=O)c3c(C(C)C)cc(C(C)C)cc3C(C)C)C2)c(=O)n(-c2ccccc2)n1C (stereo not drawn)	.	-1	.	.	.	.
O=c1cc(-c2ccc(O)c(O)c2)oc2ccccc12	.	.	14µM*	.	.	.
O=C(O)CCC(=O)Nc1ccc(Cc2ccc(NC(=O)CCC(=O)O)c(O)c2)cc1O	?	0	-41%	0%	16µM*	-5
O=C(O)c1cc(-c2ccc(/C=N/N3C(=O)C4C5C=CC(C6CC56)C4C3=O)o2)ccc1Cl (stereo not drawn)	34%	1	-8%	40µM*	?	-16
CCOC(=O)CC(NS(=O)(=O)c1cc(-c2cc(C)no2)ccc1C)c1ccc(C)cc1 (stereo not drawn)	-12%	0	6%	3%	-19%	.
CCN(CC)c1ccc2c(C)c(Cl)c(=O)oc2c1	9%	-1	-24%	-11%	0%	-2
Cc1ccc(OCCCn2c(-c3ccc(Cl)cc3)nc3ccccc3c2=O)c(C)c1	-4%	3	-11%	-9%	2%	.
O=C(CSc1nnc(-c2ccco2)o1)N1CCN(c2ccccc2)CC1	67%	-5	3%	?	-6%	-25
CN(C)c1ccc(C=c2c3cc([N+](=O)[O-])ccc3n3c2cc(-c2ccccc2)[n+]3C)cc1	?	-51*	-24%	.	0%	-78*
CC1CCCC(NC(=O)COC(=O)c2ccc([N+](=O)[O-])s2)C1C (stereo not drawn)	89µM*	0	-19%	.	?	-2
O=C(N/N=C\c1cccc([N+](=O)[O-])c1O)C1COc2ccccc2O1 (stereo not drawn)	?	1	-11%	5%	-8%	-69*
CCc1nnc(NS(=O)(=O)c2ccc(N/C=C\C(=O)c3cccc4ccccc34)cc2)s1	-15%	-4	-7%	-18%	45µM*	-25
CN(CCC#N)c1ccc(/C=C/c2ccnc3ccccc23)cc1	-11%	.	-13%	.	.	.
COc1ccc(Cl)cc1NC(=O)C1CCN(S(C)(=O)=O)CC1	177%	2	-3%	41%	-17%	7
COc1ccc(-c2cc(-c3ccc(O)cc3)nc(N)c2C#N)cc1OC	9%	7	-13%	-6%	-22%	-28
Cc1ccc(N/N=C/c2ccc3c(c2)OCCO3)cc1Cl	8%	4	2%	3%	-15%	2
COc1cc(-c2[nH]nc3c2C(c2ccco2)C(C#N)=C(N)O3)cc(OC)c1OC (stereo not drawn)	-23%	0	-29%	25%	-13%	-13
O=[N+]([O-])c1ccc(O/N=[N+](\[O-])N2CCN(c3ncccn3)CC2)c([N+](=O)[O-])c1	?	.	-4%	.	.	.
CN(C)[C@@H]1C(=O)C(C(=O)NCN2CCCC2)=C(O)[C@@]2(O)C(=O)C3=C(O)c4c(O)cccc4[C@@](C)(O)C3CC12 (stereo partly drawn)	.	.	.	0.5µM*	.	.
O=c1cc(/C=C/c2c(F)cccc2Cl)[nH]c2ccccc12	13%	1	-10%	27%	11µM*	-1
CN(C)CCNC(=O)C1Cc2c(-c3ccccc3Oc3ccccc3)ccnc2O1 (stereo not drawn)	.	2	.	.	.	-10
Cc1cccc2c1-c1sc(C(=O)Nc3ccccc3C(N)=O)cc1CO2	79µM*	3	6%	20%	-5%	.
Nc1[nH]nc2nc3ccccc3cc12	27%	-3	-6%	6%	-17%	4
CCc1nnc(NS(=O)(=O)c2ccc(Nc3ccc([N+](=O)[O-])c4nonc34)cc2)s1	42%	-26	-8%	-4%	?	-57*
SMILES	Pol iota inh	PI4K2A inh	POLK inh	Pol beta inh	Pol eta inh	PI5P4K alpha inh
O=C(/C=C/c1ccco1)OCn1nnc2ccccc2c1=O	29%	3	-4%	20µM*	-5%	3
Nc1cccn2c(-c3ccc(Cl)c(Cl)c3)cnc12	13µM*	-2	-13%	-14%	-4%	-18
Oc1ccccc1Oc1ncc(Br)c(Cl)n1	50µM*	2	-40%	22µM*	-3%	-14
COc1ccc(C(=O)Nc2ccc3c(c2)CCCN3S(=O)(=O)c2ccc(C)cc2)c(OC)c1	-2%	-1	-3%[60.1 µM]	?	-26%	.
CN1/C(=C\C=N\O)C(C)(C)c2ccccc21	22%	2	0%	8%	0%	5
COc1cc(C=c2c3ccccc3n3c2cc(-c2ccccc2)[n+]3C)cc(OC)c1OC	?	?	-6%	.	-12%	-18
c1ccc(Cn2c(SCc3nc4ccccc4s3)nnc2-c2ccco2)cc1	22µM*	?	?	50µM*	14µM*	-73*
Cc1ccc(/C=C/C(=O)NCCc2ccccc2)o1	?	-1	-13%	-29%	?	-60*
CN(C)c1ccc(/C=C2\SC(=O)N(CCc3nnc(N)s3)C2=O)cc1	50µM*	-10	-18%	?	-11%	?
Cc1ccc(OCC(=O)Nc2ccc(NC(=O)c3ccco3)cc2)c(C)c1	?	1	-6%	28µM*	?	-9
COC(=O)c1nc(NC(=O)C(C)(C)C)n[nH]1	79µM*	-17	-8%	1%	2%	.
O=C(CN1C(=O)CCC1=O)Nc1nc2c(F)cc(F)cc2s1	7%	4	10%	.	-17%	-8
O=C(O)CCC(=O)N1CCc2cc(S(=O)(=O)N3CC=C(c4ccccc4)CC3)ccc21	?	-4	?	22µM*	?	-9
Clc1ccc(C(Cn2ccnc2)OCc2ccc(Sc3ccccc3)cc2)c(Cl)c1 (stereo not drawn)	.	-1	.	.	.	.
C#CCN(C[C@H]1[C@H](OC(=O)NCc2ccccc2F)[C@H](OC(=O)NCc2ccccc2F)C[C@@H](C(=O)OC)[C@H]1C(=O)OC)S(=O)(=O)c1ccc(C)cc1	.	-1	.	.	-13%	1
NS(=O)(=O)c1ccc(-c2ccc(/C=N/NC(=O)c3ccc([N+](=O)[O-])cc3)o2)cc1	-3%	-2	-9%	-17%	4%	0
Cc1cc2c(cc1S(=O)(=O)N(C)CC(=O)Nc1ccc(C#N)cc1)OCC(=O)N2	-21%	-1	-2%[60.1 µM]	29%	1%	.
CN(C(=O)CSc1cn(CC(=O)N2CCCC2)c2ccccc12)c1ccccc1	-1%	0	7%	24%	-15%	.
N#Cc1ccsc1NC(=O)CCS(=O)(=O)c1ccccc1	-22%	3	-10%	-19%	8%	-3
CC(NC(=O)c1ccccc1)C(=O)N/N=C/c1ccco1 (stereo not drawn)	-23%	-1	4%	2%	4%	-10
O=C1OCC2OC(O)C(O)C(O)C2OC(=O)c2cc(O)c(O)c(O)c2-c2c(O)c(O)c3oc(=O)c4c(c(O)c(O)c5oc(=O)c2c3c54)-c2c1cc(O)c(O)c2O (stereo not drawn)	.	.	.	0.16µM*	.	.
